# Measured values as given in article PMC5540273 (PLoS ONE, 2017).
# Tests used:
# Details in all cases: concentration: 1 μM, replicates: in singlicate; n = 1
# CDKL5 = tested on: CDKL5
# CHEK1 = tested on: CHEK1
# CHEK2 = tested on: CHEK2
# CIT = tested on: CIT
# CLK1 = tested on: CLK1
# CLK2 = tested on: CLK2
# CLK3 = tested on: CLK3
# CLK4 = tested on: CLK4
# CSF1R-autoinhibited = tested on: CSF1R-autoinhibited
# CSF1R = tested on: CSF1R
# CSK = tested on: CSK
# CSNK1A1L = tested on: CSNK1A1L
# CSNK1A1 = tested on: CSNK1A1
# CSNK1D = tested on: CSNK1D
# CSNK1E = tested on: CSNK1E
# CSNK1G1 = tested on: CSNK1G1
# CSNK1G2 = tested on: CSNK1G2
# CSNK1G3 = tested on: CSNK1G3
# CSNK2A1 = tested on: CSNK2A1
# CSNK2A2 = tested on: CSNK2A2
# 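Note: KINOMEscan kinase panel screen.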
Structure (SMILES),%Inh (CDKL5) [%],%Inh (CHEK1) [%],%Inh (CHEK2) [%],%Inh (CIT) [%],%Inh (CLK1) [%],%Inh (CLK2) [%],%Inh (CLK3) [%],%Inh (CLK4) [%],%Inh (CSF1R-autoinhibited) [%],%Inh (CSF1R) [%],%Inh (CSK) [%],%Inh (CSNK1A1L) [%],%Inh (CSNK1A1) [%],%Inh (CSNK1D) [%],%Inh (CSNK1E) [%],%Inh (CSNK1G1) [%],%Inh (CSNK1G2) [%],%Inh (CSNK1G3) [%],%Inh (CSNK2A1) [%],%Inh (CSNK2A2) [%]
CC(C)c1cc(-c2ccc3c(N)n[nH]c3c2)nc(N)n1 [GSK2250882],0,0,84,5,59,21,0,62,6,5,0,0,0,0,7,10,0,25,0,10
COc1cccc(NC(=O)Nc2ccc(C)c(-c3ccc(C(=O)Nc4ccncc4)cc3)c2)c1 [GSK1398474],0,7,0,94.8,29,0,65,5,0,86,0,0,0,31,42,8,25,34,0,10
CS(=O)(=O)CCNCc1nc(-c2ccc3ncnc(Nc4ccc(OCc5ccccc5)c(Cl)c4)c3c2)cs1.Cl [GW582764],0,100,30,38,22,0,0,6,48,3,0,9,0,10,15,0,0,13,0,0
COc1cccc(C2=C(Nc3cc(Cl)c(O)c(Cl)c3)C(=O)NC2=O)c1 [SB-390767],0,100,0,7,46,0,14,15,0,0,0,5,0,13,24,100,0,25,0,0
COc1ccc(Nc2nccc(NCCNC(=O)Nc3cc(C)ccc3C)n2)cc1 [GSK1379899],5,5,86,7,23,0,6,57,0,0,0,1,0,4,22,0,0,15,1,0
COC(=O)C(Cc1ccccc1)NC(=O)NC1CCN(c2ccnc(Nc3ccc(F)cc3)n2)C1 (stereo not shown) [GSK1379714],1,86,14,6,5,0,0,13,35,1,0,2,5,7,7,0,13,11,0,14
COc1nccc(-c2c(-c3ccc(F)cc3)ncn2CCCN2CCOCC2)n1 [SB-282852],0,0,0,17,73,0,0,5,41,0,0,45,44,31,29,0,0,53,0,9
CCc1ccc(-c2ccc3c(c2)-c2n[nH]cc2S(=O)(=O)N3C)cc1,0,0,0,0,0,0,1,4,5,0,0,0,0,32,0,0,0,0,0,0
Cc1ccc(-c2nc(Nc3ccncc3)c3ccccc3n2)s1 [GSK189015],14,22,0,42,35,0,0,28,0,4,0,13,24,33,22,14,12,35,27,30
COc1ccc(CSc2nnc(-c3ccc4nccn4c3)o2)cc1C(F)(F)F,16,23,17,14,97.1,91.9,12,90.3,6,17,0,0,18,0,0,15,0,0,0,21
COc1ccc(CSc2nnc(-c3ccc4ncsc4c3)o2)cc1C(F)(F)F,8,1,17,9,90.5,39,0,83,0,1,0,0,0,0,0,0,0,0,0,2
